Reference: PubChem BioAssay AID1259421 (Broad Institute, 2018)
“And” between values parts separate entries of the source, which are not always exact repeats. Identical values can stand only once. Hit rate of the full screen: of about 6,400 compounds, about 610 (9.5%) were called active. Rule as the data show it: active = activity change below about -70%; inconclusive = no clear call, values can overlap the other calls; inactive = above that. The list comes from a sample in which actives are over-represented; it also holds similar structures and randomly drawn compounds. A structure can be active in one record and inactive in another.

Assay: T. gondii ME49Luc in HeLa cells, luciferase assay, 72 h, no IFN-y (AID 1259421)
Conditions: stronger effect = lower value, concentration not given here
For `NCCCCN=C(N)N`, the activity change, negative = inhibition was 12.5% (inactive).
In the case of `CCCC(CCC)C(=O)Nc1ccn([C@@H]2O[C@H](CO)[C@@H](O)C2(F)F)c(=O)n1`, the activity change, negative = inhibition is reported as -1.71% (inactive).
With `CC(C)(C)c1ccc(C(O)CCCN2CCC(C(O)(c3ccccc3)c3ccccc3)CC2)cc1` (stereo not drawn) the activity change, negative = inhibition was -86.1% (active) and 8% (inactive).
In the case of `COc1cccc(-c2cc(=O)c3cc(OC)ccc3o2)c1`, the activity change, negative = inhibition is reported as 316% (inactive).
In the case of `CCN(CC)CCN(Cc1ccc(-c2ccc(C(F)(F)F)cc2)cc1)C(=O)Cn1c(SCc2ccc(F)cc2)nc(=O)c2c1CCC2`, the activity change, negative = inhibition is reported as -77.9% (active).
With `Oc1cc(O)c2c(c1)O[C@H](c1ccc(O)c(O)c1)[C@@H](O)C2` the activity change, negative = inhibition was 6.21% (inactive) and -16.6% (inactive).
For `CCCCCCCC/C=C\CCCCCCCC(=O)N[C@@H](CO)Cc1ccc(O)cc1`, the activity change, negative = inhibition was 4.92% (inactive).
In the case of `O=C(O)COCCN1CCN(C(c2ccccc2)c2ccc(Cl)cc2)CC1` (stereo not drawn), the activity change, negative = inhibition is reported as 2.12% (inactive) and -3.65% (inactive).
For `C/C(=C(/CCO)SSCC1CCCO1)N(C=O)Cc1cnc(C)nc1N` (stereo not drawn), the activity change, negative = inhibition was 15% (inactive).
For `Nc1[nH]c(=O)ncc1F`, the activity change, negative = inhibition was 8.39% (inactive) and -90.4% (active).
For `NC(=S)N/N=C/c1ncccc1N`, the activity change, negative = inhibition was -83.2% (active).
With `COc1cc2ncc(-c3ccccc3)nc2cc1OC` the activity change, negative = inhibition was -82.6% (active).
With `C[C@@H]1COC(Nc2ccc3ncnc(Nc4ccc(OCc5nccs5)c(Cl)c4)c3c2)=N1` the activity change, negative = inhibition was -65.9% (inactive).
For `O=C(Nc1cccc2c(=O)cc(-c3nn[nH]n3)oc12)c1ccc(OCCCCc2ccccc2)cc1`, the activity change, negative = inhibition was 3.35% (inactive) and 13.6% (inactive).
With `Cn1c(=O)n(-c2ccc(C(C)(C)C#N)cc2)c2c3cc(-c4cnc5ccccc5c4)ccc3ncc21` the activity change, negative = inhibition was 13.4% (inactive).
With `O=C(Nc1cccc(Cl)c1)c1ccccn1` the activity change, negative = inhibition was 154% (inactive).
For `CC(=O)c1cc([N+](=O)[O-])c(Sc2cccc(Cl)c2Cl)s1`, the activity change, negative = inhibition was 14.1% (inactive).
In the case of `COc1ccccc1N1CCN(CCCCNC(=O)c2ccc(-c3ccc(C(C)=O)cc3)cc2)CC1`, the activity change, negative = inhibition is reported as 7.26% (inactive).
In the case of `CC(C)[C@H](NS(=O)(=O)c1ccc(-c2ccc(Br)cc2)cc1)C(=O)O`, the activity change, negative = inhibition is reported as 4.75% (inactive).
For `CO[C@@H]1[C@H](N(C)C(=O)c2ccccc2)C[C@H]2O[C@]1(C)n1c3ccccc3c3c4c(c5c6ccccc6n2c5c31)C(=O)NC4`, the activity change, negative = inhibition was -86.8% (active).
In the case of `C#C[C@]1(O)CCC2C3CCc4cc(OC)ccc4C3CC[C@@]21C` (stereo partly drawn), the activity change, negative = inhibition is reported as 7.57% (inactive).
For `NC1=N[C@H]2[C@H](CS[C@H]2CCCCC(=O)O)N1`, the activity change, negative = inhibition was 20.2% (inactive).
For `CC(C)OC(=O)c1cc2c(OCC(O)CNC(C)(C)C)cccc2[nH]1` (stereo not drawn), the activity change, negative = inhibition was 5.25% (inactive) and 2.42% (inactive).
For `O=C(O)[C@H](O)[C@H](O)[C@@H](O)[C@H](O)[C@H](O)CO`, the activity change, negative = inhibition was 15.3% (inactive) and -2.15% (inactive).
For `COc1cc(SC)ccc1-c1nc2ccncc2[nH]1`, the activity change, negative = inhibition was -3.26% (inactive).
For `CN1C(C(=O)Nc2ccccn2)C(=O)c2sc(Cl)cc2S1(=O)=O` (stereo not drawn), the activity change, negative = inhibition was 6.43% (inactive).
For `CCCCCCCCCCCCCCOS(=O)(=O)O`, the activity change, negative = inhibition was 8.96% (inactive).
For `Cc1cccc(-c2[nH]ncc2-c2ccc3ncccc3n2)n1`, the activity change, negative = inhibition was -16% (inactive).
With `CC(=O)O[C@@H]1CC[C@@]2(C)C(C[C@@H](OC(C)=O)[C@@]3(C)C4=CC(=O)O[C@@H](c5ccoc5)[C@]4(C)CCC23)C1(C)C` (stereo partly drawn) the activity change, negative = inhibition was 12.5% (inactive).
For `CN1Cc2c(C(=O)OC(C)(C)C)ncn2-c2ccsc2C1=O`, the activity change, negative = inhibition was 4.12% (inactive) and 13% (inactive).
In the case of `CON(C)C(=O)N1N=C(c2cc(F)ccc2F)S[C@@]1(CCCN)c1ccccc1`, the activity change, negative = inhibition is reported as -53.7% (inactive).
For `CC(=O)OCC(=O)[C@@]1(O)[C@H](OC(C)=O)CC2C3CCC4=CC(=O)C=C[C@]4(C)[C@@]3(F)[C@@H](O)C[C@@]21C` (stereo partly drawn), the activity change, negative = inhibition was -7.39% (inactive).
In the case of `O=c1c(-c2ccc(O)cc2)coc2c(C3O[C@H](CO)[C@@H](O)[C@H](O)[C@H]3O)c(O)ccc12` (stereo partly drawn), the activity change, negative = inhibition is reported as -5.75% (inactive).
With `CCNC(=O)Nc1ccc(-c2nc3c(c(N4CCOC[C@@H]4C)n2)CCN(C2COC2)C3)cc1` the activity change, negative = inhibition was -37.1% (inactive).
For `Cn1nnc(-c2ccc(-c3ccc(N4C[C@H](CO)OC4=O)cc3F)cn2)n1`, the activity change, negative = inhibition was 60.5% (inactive).
With `O=C(O)C[C@H](O)C[C@H](O)/C=C/c1c(C2CC2)nc2ccccc2c1-c1ccc(F)cc1` the activity change, negative = inhibition was -31.6% (inactive) and 2.61% (inactive).
For `C[C@@H]1CN(Cc2ccc(F)cc2)[C@@H](C)CN1C(=O)c1cc2c(C(=O)C(=O)N(C)C)cn(C)c2cc1Cl`, the activity change, negative = inhibition was -1.84% (inactive).
In the case of `CC(C)=CCCC(C)(OC1OC(COC2OC(CO)C(O)C2O)C(O)C(O)C1O)C1CCC2(C)C1C(O)CC1C3(C)CCC(OC4OC(CO)C(O)C(O)C4OC4OC(CO)C(O)C(O)C4O)C(C)(C)C3CCC12C` (stereo not drawn), the activity change, negative = inhibition is reported as 4.49% (inactive).
With `CC1(C)O[C@@H]2CC3C4CCC5=CC(=O)C=C[C@]5(C)C4[C@@H](O)C[C@]3(C)[C@]2(C(=O)CO)O1` (stereo partly drawn) the activity change, negative = inhibition was 0.966% (inactive).
In the case of `COc1cc([C@@H]2c3cc4c(cc3[C@@H](O[C@@H]3O[C@@H]5CO[C@@H](c6cccs6)O[C@H]5[C@H](O)[C@H]3O)[C@H]3COC(=O)[C@H]23)OCO4)cc(OC)c1O`, the activity change, negative = inhibition is reported as -72.9% (active).
In the case of `Cc1ccc(C(=O)Nc2ccc(Oc3cc4cnn(C)c4cc3-c3cn[nH]c3)c(F)c2)c(=O)n1-c1ccc(F)cc1`, the activity change, negative = inhibition is reported as -82.1% (active).
With `C[C@]12CCC(=O)C=C1CCC1C2[C@@H](O)C[C@@]2(C)C1CC[C@]2(O)C(=O)CO` (stereo partly drawn) the activity change, negative = inhibition was -3.05% (inactive).
In the case of `O=C(c1ccc(/C=C/c2n[nH]c3ccccc23)cc1)N1CCNCC1`, the activity change, negative = inhibition is reported as -59.7% (inactive).
With `Clc1ccc(C(Cn2ccnc2)OCc2csc3c(Cl)cccc23)c(Cl)c1` (stereo not drawn) the activity change, negative = inhibition was -75.6% (active).
In the case of `CN(C)C(=S)SC(=S)N(C)C`, the activity change, negative = inhibition is reported as 39.1% (inactive).
In the case of `CO/N=C(/C(=O)NC1C(=O)N2C(C(=O)O)=C(CSc3nc(=O)c(=O)[nH]n3C)CSC12)c1csc(N)n1` (stereo not drawn), the activity change, negative = inhibition is reported as -0.639% (inactive).
For `COc1cc(CCC(C)=O)ccc1O`, the activity change, negative = inhibition was 7.65% (inactive).
For `Fc1ccc(C(c2ccccc2)(c2ccccc2F)n2ccnc2)cc1` (stereo not drawn), the activity change, negative = inhibition was -44.6% (inactive).
In the case of `C[C@H](O[C@H]1OCCN(Cc2n[nH]c(=O)[nH]2)[C@H]1c1ccc(F)cc1)c1cc(C(F)(F)F)cc(C(F)(F)F)c1`, the activity change, negative = inhibition is reported as 3.24% (inactive).
For `CNC(=O)CN(CCN(CCN(CC(=O)O)CC(=O)NC)CC(=O)O)CC(=O)O.[Gd]`, the activity change, negative = inhibition was 9.1% (inactive).
For `Cn1cc(-c2[nH]c3cc(NC(=O)[C@H](N)C4CCCCC4)cc4c3c2C=NNC4=O)cn1`, the activity change, negative = inhibition was -91.8% (active) and -59.2% (inactive).
With `COc1cccc(CCc2ccccc2OCC[C@@H]2C[C@@H](O)CN2C)c1` the activity change, negative = inhibition was -6.08% (inactive) and -38.5% (inactive).
In the case of `O=[N+]([O-])c1cncn1CCN1CCOCC1`, the activity change, negative = inhibition is reported as 23.6% (inactive).
In the case of `NC(Cc1ccccn1)c1ccccc1` (stereo not drawn), the activity change, negative = inhibition is reported as 13% (inactive).
With `O=c1cc(N2CCNCC2)oc2c(-c3ccccc3)cccc12` the activity change, negative = inhibition was -75.1% (active) and -94.2% (active).
For `C[C@@]12CCC3[C@@](CC[C@@H]4[C@](C)(C(=O)O)CCC[C@@]34C)(CC1=O)C2` (stereo partly drawn), the activity change, negative = inhibition was 7.66% (inactive).
With `CC(C)C[C@H](NC(=O)[C@H](Cc1ccccc1)NC(=O)c1cnccn1)B(O)O` the activity change, negative = inhibition was -73.2% (active) and -72% (active).
With `O=c1cc(N2CCOCC2)oc2c(-c3ccccc3)cccc12` the activity change, negative = inhibition was 13.4% (inactive).
In the case of `Cc1ccc(CC2(O)CCN(CCOc3ccc(O)cc3)CC2)cc1`, the activity change, negative = inhibition is reported as -6.15% (inactive) and -9.12% (inactive).
With `C=C1C(=O)O[C@H]2[C@H]1CC/C(C)=C\CC[C@@]1(C)O[C@@H]21` the activity change, negative = inhibition was 7.41% (inactive).
With `CCCn1c(=O)[nH]c(=O)c2[nH]cnc21` the activity change, negative = inhibition was 6.86% (inactive).
With `Cc1cccc(C)c1NC(=O)CC12CCCN1CCC2` the activity change, negative = inhibition was 13.3% (inactive).
With `CCCCc1oc2ccccc2c1C(=O)c1cc(I)c(OCCN(CC)CC)c(I)c1` the activity change, negative = inhibition was -58.9% (inactive).
With `O=C1NC(O)CCN1[C@@H]1O[C@H](CO)[C@@H](O)[C@H]1O` (stereo partly drawn) the activity change, negative = inhibition was -5.72% (inactive).
In the case of `CC(C)c1cc(/C=C(\C#N)C(=O)NCCCc2ccccc2)cc(C(C)C)c1O`, the activity change, negative = inhibition is reported as -46.1% (inactive).
With `NC(N)=NC(=O)c1nc(Cl)c(N2CCCCCC2)nc1N` the activity change, negative = inhibition was 3.26% (inactive).
In the case of `CC(C)CN(C[C@@H](OP(=O)(O)O)[C@H](Cc1ccccc1)NC(=O)O[C@H]1CCOC1)S(=O)(=O)c1ccc(N)cc1`, the activity change, negative = inhibition is reported as -5.19% (inactive).
In the case of `Fc1cccc(/C=N/N=C/c2cccc(F)c2)c1`, the activity change, negative = inhibition is reported as 8.5% (inactive) and 8.55% (inactive).
For `Clc1cccc(Nc2nnc(-c3ccccc3)c3ccccc23)c1`, the activity change, negative = inhibition was -1.93% (inactive) and 0.598% (inactive).
For `c1ccc(Oc2nc(NC3CCCCC3)c3[nH]cnc3n2)cc1`, the activity change, negative = inhibition was -6.74% (inactive).
With `CCOc1cc(C(=O)Nc2ccc(Cl)c(-c3nc4ccccc4[nH]3)c2)cc(OCC)c1OCC` the activity change, negative = inhibition was -69.9% (inactive).
In the case of `O[C@@H]1[C@H](O)[C@@H](CCl)O[C@H]1n1cnc2c(NC3CC4CCC3C4)ncnc21` (stereo partly drawn), the activity change, negative = inhibition is reported as 20.5% (inactive).
For `Cc1cccc(/C=C/c2ccccc2)n1`, the activity change, negative = inhibition was 35.7% (inactive).
